Source: PubChem BioAssay
Compounds with a hit are over-represented: about 18% of the library has one in this group of screens.
DT40 TDP1 CPT – growth inhibition of DT40 Tdp1-/-;hTDP1 cells with camptothecin (screen for TDP1 inhibitors); chicken DT40 Tdp1-/-;hTDP1 cells + 20 nM CPT, ATP luminescence, 48 h; Potency, µM (titrated, usually from 46.2 µM), inactives show at the highest dose activity change, negative = growth inhibition, most hits filed as inhibitors; 420,000 tested, 12% active; AID 686979; further: potency means the concentration at half of the fitted maximal effect; nearly all actives have a fitted effect of over 55% in size
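Cell growth measured by CellTiter-Glo luminescence after a minimum 48 h, 37 C compound exposure with 20 nM CPT in Tdp1-knockout DT40 cells stably expressing hTDP1, seeded 400/well; qHTS titration format.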
TDP1 inh – TDP1 (human) enzyme inhibition; recombinant TDP1, AlphaScreen DNA substrate cleavage; Potency, µM (series often up to 130 µM), for the others: at the highest dose activity change, negative = inhibition, actives largely listed as inhibitors; 350,000 tested, 0.28% active; further: potency means the concentration at half of the fitted maximal effect; nearly all actives have a fitted effect of over 40% in size
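Recombinant human Tdp1 (E. coli-expressed, 1 nM final) preincubated with compounds 15 min at room temperature, then 5'-biotin/3'-phosphotyrosine-FITC DNA substrate (15 nM final) added for 5 min. AlphaScreen beads (10 ug/ml final) added 10 min; cleavage lowers signal.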
Six1-Eya2 inh – inhibitors of human Six1/Eya2 interaction | 360,000 tested, 0.56% active | activity change, % (no concentration beside the values) | Q15475+O00167 | AlphaScreen GST-Six1/His-Eya2 binding, biochemical; hits give low values | AID 651725; in the data active means activity change below about -65%; inconclusive means mostly about -30% to -63%
Target sequence (O00167 whole entry, looked up): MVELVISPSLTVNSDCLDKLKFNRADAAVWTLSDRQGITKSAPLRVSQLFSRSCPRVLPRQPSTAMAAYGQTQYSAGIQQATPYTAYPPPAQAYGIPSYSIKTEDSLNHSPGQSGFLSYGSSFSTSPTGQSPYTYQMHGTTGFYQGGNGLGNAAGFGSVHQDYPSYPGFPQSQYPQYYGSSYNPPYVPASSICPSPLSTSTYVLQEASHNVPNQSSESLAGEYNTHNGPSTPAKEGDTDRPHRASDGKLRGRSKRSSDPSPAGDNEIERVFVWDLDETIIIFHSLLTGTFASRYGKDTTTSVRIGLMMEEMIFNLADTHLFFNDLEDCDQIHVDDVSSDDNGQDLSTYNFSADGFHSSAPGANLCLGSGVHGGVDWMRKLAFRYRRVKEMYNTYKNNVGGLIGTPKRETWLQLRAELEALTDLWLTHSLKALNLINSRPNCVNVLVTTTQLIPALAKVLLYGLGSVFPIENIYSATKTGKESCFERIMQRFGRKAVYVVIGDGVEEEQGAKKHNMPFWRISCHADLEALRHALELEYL
Target sequence (Q15475 whole entry, looked up): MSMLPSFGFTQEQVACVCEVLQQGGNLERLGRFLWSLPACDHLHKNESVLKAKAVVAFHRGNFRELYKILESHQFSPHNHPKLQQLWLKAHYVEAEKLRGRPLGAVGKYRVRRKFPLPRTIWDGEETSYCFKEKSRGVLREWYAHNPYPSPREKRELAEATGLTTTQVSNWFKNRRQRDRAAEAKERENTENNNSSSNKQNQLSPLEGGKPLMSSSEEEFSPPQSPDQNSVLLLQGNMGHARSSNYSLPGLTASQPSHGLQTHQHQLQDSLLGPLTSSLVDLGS
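AlphaScreen with GST-Six1 and His-Eya2 (5X mix: 250 nM and 500 nM), glutathione donor and nickel acceptor beads; buffer 50 mM Tris pH 8.0, 300 mM NaCl, 1 mM TCEP; 1 h at 37 C in the dark.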
CtBP-E1A blk – blocks the CtBP interaction with E1A; AlphaScreen GST-E1A/His-CtBP binding, 1536-well; hits give low values; activity change, % (concentration not given with the values); 340,000 tested, 0.49% active; in the data active means activity change below about -65%; inconclusive means mostly about -30% to -63%
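AlphaScreen with 125 nM GST-E1A and 125 nM His-CtBP (5X stocks) in Tris pH 8.0, 300 mM NaCl, BSA, Tween 20, TCEP. Compounds preincubated 2 h at 37 deg C, then glutathione donor/nickel acceptor beads added for 1 h at 37 deg C in dark.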
IL-1B inflam inh – inhibitors of inflammasome signaling (IL-1 beta secretion) | activity change, % at 57.5 µM | AID 743279 | 360,000 tested, 4.7% active | THP-1 LPS/ATP IL-1B secretion, AlphaLISA, 16 h; hits give low values; in the data active means activity change below about -50%; inconclusive means mostly about -30% to -49%
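THP-1 cells pretreated 1 hr with compounds (up to 57.5 uM final), then stimulated with LPS (250 ng/mL final) plus ATP (1.25 mM final); secreted IL-1B measured by AlphaLISA after 16 hr, decreased signal indicating inhibition.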
DT40 TDP1 no CPT – qHTS for Inhibitors of human tyrosyl-DNA phosphodiesterase 1 (TDP1): qHTS in cells in absence of CPT; DT40 Tdp1-/- hTDP1 cells, no CPT, ATP luminescence, 48 h; Potency, µM (titrated, usually from 46.2 µM), inactives show at the highest dose activity change, negative = growth inhibition, actives largely listed as inhibitors; 420,000 tested, 15% active; further: potency means the concentration at half of the fitted maximal effect; nearly all actives have a fitted effect of over 55% in size
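Luminescent ATP content (CellTiter-Glo) served as the growth readout. Knockout chicken DT40 cells expressing human TDP1 were exposed to compounds without camptothecin for a minimum 48 hr at 37 °C.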
Starred values were filed as active, the others as inactive. Unless noted, the call rests on the fitted dose curve; in most records, active means well fitted curve in the direction sought with a large enough effect; inconclusive means small, poorly fitted or top-dose-only effect, or another doubt; inactive means no such curve, though single readings can be large; an effect the other way counts as inactive or inconclusive. On the % scale 0 is the no-effect control and ±100 the full control effect.

How did CCOC(=O)[C@]12CCC=C1N(Cc1ccc3c(c1)OCO3)C(=O)[C@H](CC(=O)NCCCCc1ccccc1)C2 do in these assays?
DT40 TDP1 CPT: inconclusive; Six1-Eya2 inh: 4; CtBP-E1A blk: -24; IL-1B inflam inh: -69*; DT40 TDP1 no CPT: 21µM*

Results for N#CC1CC(c2ccccc2)Nc2cc(Cl)ccc2N1 (stereo not given) ?
DT40 TDP1 CPT: 16µM*; TDP1 inh: 10%; Six1-Eya2 inh: 5; IL-1B inflam inh: 1; DT40 TDP1 no CPT: 10µM*

Results for COc1ccccc1S(=O)Cc1ccc(C(=O)NCc2ccccc2Cl)o1 (stereo not given) ?
DT40 TDP1 CPT: 16µM*; TDP1 inh: 4%; Six1-Eya2 inh: 6; CtBP-E1A blk: -9; IL-1B inflam inh: -26; DT40 TDP1 no CPT: inconclusive

Results for CCOc1ccc(-c2cc3c(=O)n(CC(=O)NCc4ccc(Cl)cc4)ccn3n2)cc1 ?
DT40 TDP1 CPT: -14%; TDP1 inh: 1%; DT40 TDP1 no CPT: 0%

How did Cc1cc(C(=O)N/N=C/c2cccnc2)c2ccccc2n1 do in these assays?
DT40 TDP1 CPT: inconclusive; TDP1 inh: -4%; Six1-Eya2 inh: 0; CtBP-E1A blk: -1; IL-1B inflam inh: 40; DT40 TDP1 no CPT: inconclusive

How did COc1ccc(-n2nc(C(=O)NCC(=O)N3CC(C)CC(C)C3)c3ccccc3c2=O)cc1OC (stereo not given) do in these assays?
DT40 TDP1 CPT: inconclusive; Six1-Eya2 inh: 2; CtBP-E1A blk: 11; IL-1B inflam inh: inconclusive; DT40 TDP1 no CPT: inconclusive

What do the screens show for `CN(C)c1ccc(CNC(=O)Cn2ccc3cc(S(=O)(=O)N4CCCCCC4)ccc32)cc1`?
DT40 TDP1 CPT: inconclusive; TDP1 inh: 6%; DT40 TDP1 no CPT: 5.8µM*

How did O=C(N/N=C/c1cccs1)c1ccc2ncccc2c1 do in these assays?
DT40 TDP1 CPT: 1%; TDP1 inh: 5%; Six1-Eya2 inh: -6; CtBP-E1A blk: -17; IL-1B inflam inh: -21; DT40 TDP1 no CPT: -2%

How did Cc1ccc(CNC(=O)CSc2nc3n[nH]c(C)c3c(=N)n2-c2cccc(C)c2)cc1 do in these assays?
DT40 TDP1 CPT: 13µM*; TDP1 inh: 5%; Six1-Eya2 inh: inconclusive; CtBP-E1A blk: inconclusive; IL-1B inflam inh: 7; DT40 TDP1 no CPT: 9.2µM*

Results for CCCOc1ccc2c(=O)c(-c3cc(C(=O)OC)oc3C)c(C)oc2c1 ?
DT40 TDP1 CPT: 13µM*; TDP1 inh: 4%; Six1-Eya2 inh: -13; CtBP-E1A blk: -10; IL-1B inflam inh: inconclusive; DT40 TDP1 no CPT: 18µM*

Results for CN1C(=O)CC(N2CCN(CC(N)=O)CC2)C1=O (stereo not given) ?
DT40 TDP1 CPT: 1%; TDP1 inh: 4%; Six1-Eya2 inh: 8; CtBP-E1A blk: 1; IL-1B inflam inh: 8; DT40 TDP1 no CPT: 2%

How did CCc1ccc(NC(=O)CN2C(=O)C(c3ccc(C)cc3)=NC23CCCCC3)cc1 do in these assays?
DT40 TDP1 CPT: inconclusive; TDP1 inh: 5%; DT40 TDP1 no CPT: inconclusive

Results for CNc1ncnc2c1ncn2[C@@H]1O[C@H](CO)[C@@H](O)[C@H]1O ?
DT40 TDP1 CPT: inconclusive; TDP1 inh: 2%; Six1-Eya2 inh: 5; CtBP-E1A blk: 0; IL-1B inflam inh: 55; DT40 TDP1 no CPT: -23%

Results for O=C(CCS(=O)(=O)c1ccccc1)N(Cc1cccnc1)c1nc2ccc(Cl)cc2s1 ?
DT40 TDP1 CPT: 5.8µM*; TDP1 inh: 5%; DT40 TDP1 no CPT: 13µM*

Results for Cc1ccn(CCC(=O)NC2CCCc3c2cnn3-c2cccc(C)c2C)n1 (stereo not given) ?
DT40 TDP1 CPT: inconclusive; TDP1 inh: 2%; Six1-Eya2 inh: 4; CtBP-E1A blk: 5; IL-1B inflam inh: 10; DT40 TDP1 no CPT: -1%

What do the screens show for `Cc1[nH]n(-c2ccccc2)c(=O)c1C(c1ccc(C(=O)O)cc1)c1c(C)[nH]n(-c2ccccc2)c1=O`?
DT40 TDP1 CPT: inconclusive; TDP1 inh: 0%; Six1-Eya2 inh: -13; CtBP-E1A blk: -1; IL-1B inflam inh: -1; DT40 TDP1 no CPT: inconclusive
